Hits are enriched below; roughly 9.9% of the tested compounds scored in any of these assays.
KB-3-1 cytotox = qHTS assay for MDR1-selective chemotherapeutics: Primary screen using the parental adenocarcinoma cell KB-3-1; KB-3-1 viability, CellTiter-Glo ATP luminescence, 72 h; Potency, µM (highest dose often 46.1 µM), actives largely listed as cytotoxic; actives 1.4% (n = 400,000); also: potency is read from the fitted curve at half-maximal effect; % is scaled to controls: 0 for no effect and ±100 for the full control effect; nearly all actives have a fitted effect of over 60% in size
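Multi-concentration cytotoxicity screen in KB-3-1 cells grown in DMEM lacking phenol red with 10% FBS. After 72 h at 37 °C with compound, ATP-dependent luminescence was recorded.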
MCF10A rereplic = A quantitative high throughput screen for small molecules that induce DNA re-replication in MCF 10a normal breast cells; MCF 10A DNA re-replication, Hoechst nuclear intensity, 48 h; Potency, µM (series often up to 46.1 µM), for inactives: top-dose activity, positive = re-replication, hits mostly activators; actives 2.9% (n = 350,000); also: potency is read from the fitted curve at half-maximal effect; % of control where 0% means no effect; nearly all actives have a fitted effect of over 50% in size
KB-V1 cytotox = qHTS assay for MDR1-selective chemotherapeutics: Primary screen using the drug-selected MDR subline cells KB-V1 | KB-V1 MDR cells viability, CellTiter-Glo, 72 h | AID 1347076, 2019 | Potency, µM (highest dose often 46.1 µM), hits mostly cytotoxic | actives 3.4% (n = 400,000); also: potency is read from the fitted curve at half-maximal effect; % is scaled to controls: 0 for no effect and ±100 for the full control effect; nearly all actives have a fitted effect of over 60% in size
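Luminescent ATP read-out (CellTiter-Glo, 10 min) measures survival of drug-selected KB-V1 MDR cells after 72 h, 37 degrees C compound exposure. Medium: phenol-red-free DMEM, 10% FBS. Values from fitted concentration-response curves.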
SW480 rereplic = A quantitative high throughput screen for small molecules that induce DNA re-replication in SW480 colon adenocarcinoma cells. actives 1.8% (n = 340,000). SW480 DNA re-replication, Hoechst DNA content imaging, 48 h. Potency, µM (titrated, usually from 46.1 µM), without a hit: at the top dose re-replication activation, hits mostly activators; also: potency is read from the fitted curve at half-maximal effect; % of control where 0% means no effect; nearly all actives have a fitted effect of over 55% in size
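SW480 cells exposed to compounds for 48 hr at 37 C, 5% CO2, then Hoechst-stained 40 min. Nuclear DNA content imaged by fluorescence scanning (405 nm excitation, 500-530 nm emission); re-replication scored as increased high-intensity nuclei.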
IL1B secr inh = qHTS for Inhibitors of Inflammasome Signaling: IL-1-beta AlphaLISA Primary Screen; THP-1 LPS/ATP IL-1B secretion, AlphaLISA, 16 h; active compounds read low; actives 4.7% (n = 360,000); activity change, % at 57.5 µM; in the data active = activity change below about -50%; inconclusive = mostly about -30% to -49%; also: % is scaled to controls: 0 for no effect and ±100 for the full control effect
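THP-1 cells pretreated 1 hr with compounds (up to 57.5 uM final), then stimulated with LPS (250 ng/mL final) plus ATP (1.25 mM final); secreted IL-1B measured by AlphaLISA after 16 hr, decreased signal indicating inhibition.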
Starred values were filed as active, the others as inactive; i = inactive; ? = inconclusive; . = not tested or not shown; [ ] = another dose, or the depositor's remark. Unless noted, calls follow the shape of the dose curve; as a rule, active = well fitted curve in the direction sought with a large enough effect; inconclusive = small, poorly fitted or top-dose-only effect, or another doubt; inactive = no such curve, though single readings can be large; an effect the other way counts as inactive or inconclusive.

SMILES	KB-3-1 cytotox	MCF10A rereplic	KB-V1 cytotox	SW480 rereplic	IL1B secr inh
CCN1CCN(CCNC(=O)CCc2c(C)c3c(C)nn(-c4ccccc4)c3n(C)c2=O)CC1	i	14%	i	?	-61*
O=C(N/N=C/c1ccc(O)cc1)Nc1cccc2nsnc12	?	?	i	15µM*	-98*
CC(C)(C)Cc1nc2ccccc2n1CCc1ccccc1	?	?	18µM*	9%	-11
COc1ccccc1CCNC(=O)c1c(N)[nH]c(C(=O)c2ccccc2)c1-c1ccc(Br)cc1	?	.	15µM*	.	6
COc1ccc(CN2C(=O)CCC2(C)c2nnnn2C2CCCCC2)cc1 (stereo not given)	i	.	?	.	-5
COc1ccc(CCNC(=O)COC(=O)C2CC2)cc1OC	.	-3%	.	-2%	10
CCN(CC)CCNC(=S)Nc1ccc2nc(N3CCN(C)CC3)cc(C)c2c1	i	?	i	?	-51*
O=C(O)CNC(=O)c1ccccc1NC(=O)c1ccco1	i	-1%	i	-8%	24
C[C@H](CO)N1C[C@H](C)[C@H](CN(C)S(=O)(=O)c2cn(C)cn2)Oc2ccc(NC(=O)Nc3ccc(C(F)(F)F)cc3)cc2CC1=O	4.1µM*	?	?	?	33
CCCc1cc(=O)[nH]c(SCC(=O)Nc2ccc(Br)cc2Br)n1	i	-4%	?	2%	23
O=C(Nc1ccn(CCOC(=O)c2ccccc2)c(=O)n1)c1ccccc1	i	.	i	.	27
Cc1cc(OC2CCCCC2)nc(NCc2ccccc2)n1	i	-14%	i	-13%	.
Cc1ccc(-c2nn(-c3ccccc3)cc2C(=O)Nc2cccc(S(=O)(=O)NC3=NCCC3)c2)cc1	i	.	i	.	0
Cn1c(=O)c2c(nc(NCc3ccccc3)n2Cc2ccc(Cl)c(Cl)c2)n(C)c1=O	?	.	18µM*	.	.
CC(=O)c1ccc(OCCCC(=O)N2CCN(S(=O)(=O)c3ccc(C(C)C)cc3)CC2)cc1	i	3%	?	-5%	?
Cn1cc(/C=N/n2cnc3scc(-c4ccccc4)c3c2=O)c2ccccc21	5.2µM*	?	2.1µM*	15µM*	52
Cc1ccc2c(c1)C(=O)N1[C@H]3c4ccccc4OC[C@@H]3[C@H](c3ccccc3)[C@]1(C)C(=O)N2	i	?	?	?	-62*
COc1cc(/C(O)=C(\C#N)c2nc3ccccc3[nH]2)cc(OC)c1OC	i	15µM*	i	?	?
O=c1[nH]nc(Br)c(=O)n1C(c1ccccc1)c1ccccc1	?	0%	23µM*	2%	-5
CCOC(=O)c1ccc(N=c2ssnc2Cl)cc1	i	?	i	-12%	-89*
O=C(NC1CCCCC1)C(c1ccc2ncccc2c1)N(Cc1ccccc1)C(=O)c1ccc2c(c1)OCCO2 (stereo not given)	i	0%	i	-3%	-55*
COc1cc2sc(-c3ccccc3OC)c(-c3ccc(OCCN4CCCCC4)cc3)c2cc1OC	?	?	?	-4%	-4
Cc1ccc2[nH]c3c(=O)n(CC(=O)Nc4ccccc4N4CCN(C)CC4)ncc3c2c1	i	?	i	21µM*	-5
Cc1ccc(S(=O)(=O)Nc2ccc3nc(C)oc3c2)cc1	?	10%	2.9µM*	0%	13
c1nc(NCCCN2CCCCC2)c2cc(-c3ccc4c(c3)OCO4)ccc2n1	?	.	i	.	.
COc1ccc(C2(O)CN(c3ccccc3)C3=[N+]2CCS3)cc1OC (stereo not given)	i	?	?	-5%	7
C(=N\N(Cc1ccccc1)c1ccccc1)/c1cccnc1	i	24%	i	-10%	-19
O=C(NCCN1CCOCC1)c1c(O)nc2ccccn2c1=O	i	-1%	i	5%	10

Screening data: PubChem BioAssay, National Center for Advancing Translational Sciences (NCATS)
